Data taken from the supplement of paper PMC10515830.
Where a name gives a salt, the structure may show the parent alone.

How the values were obtained:
Details in all cases: 10 µM; exposure time 6 h
[1] = test system: Danio rerio larvae (5 dpf); experiment: difference in excitability vs DMSO (percentage points); higher = more excitable than DMSO
In short: (§1)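 Library compounds were tested at 10 µM final in 100 µL egg water on wild-type 5 dpf zebrafish larvae in 96-well plates for 6 h, with 48 larvae per compound. After 3 h, plates at 28.5 ℃ were imaged every 6 s during a 3-h run of moving lines and 100 ms, 400Hz tones. Behaviours were quantified by Z-LaP Tracker and reported as the compound mean less the vehicle control mean, in percentage points.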

[2] = test system: Danio rerio larvae (5 dpf); experiment: difference in startle response vs DMSO (percentage points); higher = stronger startle than DMSO
In short: as §1

[3] = test system: Danio rerio larvae (5 dpf); experiment: difference in activity during first hour vs DMSO (percentage points); higher = more activity than DMSO
In short: as §1

[4] = test system: Danio rerio larvae (5 dpf); experiment: difference in habituation to acoustic stimuli vs DMSO (percentage points); higher = more habituation than DMSO
In short: as §1

[5] = test system: Danio rerio larvae (5 dpf); experiment: difference in combined optomotor response to red, green and blue moving lines vs DMSO (percentage points); higher = stronger optomotor response than DMSO
In short: as §1

Compound	difference in excitability [1]	difference in startle response [2]	difference in activity during first hour [3]	difference in habituation to acoustic stimuli [4]	difference [5]
O=C1Nc2ccc(Cl)cc2[C@@](C#CC2CC2)(C(F)(F)F)O1 [Efavirenz]	10.7	-10.7	-17.8	-12.8	-17.4
CCN(CC)CCNC(=O)c1c(C)[nH]c(/C=C2\C(=O)Nc3ccc(F)cc32)c1C [Sunitinib (malate)]	17.6	-2.13	-4	0.523	-0.123
CCOC(=O)[C@H](CCc1ccccc1)N[C@@H](C)C(=O)N1[C@H](C(=O)O)C[C@H]2CCCC[C@@H]21 [Trandolapril]	-2.52	-0.34	2.67	-0.88	6.04
C#CCN[C@@H]1CCc2ccccc21 [Rasagiline]	3.5	1.96	10.2	4.46	6.27
O=C1CCc2cc(OCCCCc3nnnn3C3CCCCC3)ccc2N1 [Cilostazol]	12.6	2.9	11.7	-4.79	0.57
COC(=O)[C@H](c1ccccc1Cl)N1CCc2sccc2C1 (racemic) [(±)-Clopidogrel (hydrochloride)]	11.3	3.2	-4.36	-3.13	8.08
COc1cc2nc(N3CCN(C(=O)C4CCCO4)CC3)nc(N)c2cc1OC (stereo not given) [Terazosin (hydrochloride)]	18.5	10.8	-10.2	1.1	13.9
CC1COc2c(N3CCN(C)CC3)c(F)cc3c(=O)c(C(=O)O)cn1c23 (stereo not given) [Ofloxacin]	5.76	3.75	9.1	-0.318	1.41
COc1ccc(-n2nc(C(N)=O)c3c2C(=O)N(c2ccc(N4CCCCC4=O)cc2)CC3)cc1 [Apixaban]	-0.692	-6.58	1.99	4.29	10.4
Cc1nc2n(c(=O)c1CCN1CCC(c3noc4cc(F)ccc34)CC1)CCCC2O (stereo not given) [Paliperidone]	15.4	0.117	18.6	0.732	5.58
N#CC[C@H](C1CCCC1)n1cc(-c2ncnc3[nH]ccc23)cn1 [Ruxolitinib (phosphate)]	-1.61	4.35	6.14	-4.72	17.9
COc1cc(NC(C)CCCN)c2ncccc2c1 (stereo not given) [Primaquine (phosphate)]	23.1	-5.2	2.45	-4.94	-0.724
CC1=C(C(=O)O)N2C(=O)[C@@H](NC(=O)[C@H](N)c3ccccc3)[C@H]2SC1 [Cephalexin]	6.31	7.97	2.55	-0.572	3.98
COC(=O)C1=C(C)NC(C)=C(C(=O)OCCN(C)Cc2ccccc2)C1c1cccc([N+](=O)[O-])c1 (stereo not given) [Nicardipine (hydrochloride)]	7.46	-1.35	14.3	-16.5	-6.14
C=CC(=O)Nc1cc(Nc2nccc(-c3cn(C)c4ccccc34)n2)c(OC)cc1N(C)CCN(C)C	8.96	-2.41	-13.4	-6.69	2.87
C[C@@H](O)[C@H]1C(=O)N2C(C(=O)O)=C(S[C@@H]3CN[C@H](CNS(N)(=O)=O)C3)[C@H](C)[C@H]12 [Doripenem (hydrate)]	0.847	-3.28	18.4	-1.56	-1.12
CON(C)Cc1ccc(O)c2c1C[C@H]1C[C@H]3[C@H](N(C)C)C(=O)C(C(N)=O)=C(O)[C@@]3(O)C(=O)C1=C2O	-1.28	-2.07	7.53	4.95	0.0321
CN(C)CCCN1c2ccccc2Sc2ccc(Cl)cc21 [Chlorpromazine (hydrochloride)]	12.6	-0.58	13.4	-8.52	6.64
CCc1c(Cl)c(O)c(Cl)c(O)c1C(=O)O[C@H]1[C@H](O)[C@H](OC)[C@H](OCC2=CC=CC[C@H](O)C(C)=C[C@H](CC)[C@@H](O[C@@H]3OC(C)(C)C(OC(=O)C(C)C)[C@H](O)[C@@H]3O)C(C)=CC(C)=CC[C@@H]([C@@H](C)O)OC2=O)O[C@@H]1C (stereo not given in full) [Fidaxomycin]	1.12	8.11	12.6	4.21	4.75
N=C(N)NCCCC[C@@H]1NC(=O)CCSSC[C@@H](C(N)=O)NC(=O)[C@@H]2CCCN2C(=O)[C@H](Cc2c[nH]c3ccccc23)NC(=O)[C@H](CC(=O)O)NC(=O)CNC1=O [Eptifibatide]	10.9	3.19	5.64	-3.64	2.85
CCN1C(=O)NC(c2ccccc2)C1=O (stereo not given) [Ethotoin]	-4.35	11.7	-2.99	0.909	-3.6
CCc1c(C)[nH]c2c1C(=O)C(CN1CCOCC1)CC2 (stereo not given) [Molindone (hydrochloride)]	4.99	-3.27	-7.67	-1.62	-2.83
CC(C)CN(C[C@@H](O)[C@H](Cc1ccccc1)NC(=O)O[C@H]1CO[C@H]2OCC[C@H]21)S(=O)(=O)c1ccc(N)cc1 [Darunavir]	-1.86	0.437	0.73	2.66	5.61
CC(CN1c2ccccc2Sc2ccccc21)N(C)C (stereo not given) [Promethazine (hydrochloride)]	7.65	-2.21	16.6	-3.09	4.32
CCC(=O)NCC[C@@H]1CCc2ccc3c(c21)CCO3 [Ramelteon]	33	0.219	-13.3	-1.29	6.65
COc1cc(CNC(=O)CCCC/C=C/C(C)C)ccc1O [Capsaicin]	12.5	8.06	-6.37	-0.624	5.27
CC1=Nc2ccc(Cl)cc2S(=O)(=O)N1 [Diazoxide]	-4.99	1.05	4.03	-3.84	5.23
CN1CCC(=C2c3ccccc3C=Cc3ccccc32)CC1 [Cyproheptadine (hydrochloride hydrate)]	6.61	-4.47	-3.08	-11.2	-16.4
